Screening data (PubChem BioAssay)
L3MBTL1 inh: inhibitors of human L3MBTL1. AID 485360. Potency, µM (doses to about 57.1 µM), for inactives: at the top dose activity, negative = inhibition, actives largely listed as inhibitors. Q9Y468. AlphaScreen L3MBTL1–H3K9me1 peptide binding. 0.66% of 230,000 active; also: % is scaled to controls: 0 for no effect and ±100 for the full control effect; nearly all actives have a fitted effect of over 60% in size
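AlphaScreen assay: L3MBTL1 (50 nM final) was preincubated 30 min at room temperature with biotinylated H3(1-15)K9me1 peptide (75 nM final), then 30 min with library compounds; streptavidin donor and nickel chelate acceptor beads (10 ug/mL final) added, 30 min dark.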
BAZ2B block: BAZ2B (human) inhibition | Q9UIF8 | AlphaScreen BAZ2B-H3K14Ac peptide displacement | Potency, µM (series often up to 114 µM), inactives show at the highest dose activity change, negative = inhibition, hits mostly inhibitors | 4.4% of 360,000 active; also: % is scaled to controls: 0 for no effect and ±100 for the full control effect; nearly all actives have a fitted effect of over 60% in size
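AlphaScreen luminescence quantifies BAZ2B engagement of H3K14Ac peptide; the protein and biotinylated peptide are both at 50 nM final, buffer PBS pH 7.4 with 0.01% Tween-20, all steps at room temperature.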
HP1b chromo inh: blocks HP1-beta chromodomain binding to methylated histone tails; Potency, µM (series often up to 114 µM), without a hit: at the highest dose activity change, negative = inhibition, hits mostly inhibitors; AID 540317; AlphaScreen HP1-beta / biotin-H3K9me3 peptide binding; 0.56% of 390,000 active; P83916; also: nearly all actives have a fitted effect of over 70% in size
Target sequence (P83916 whole entry, looked up): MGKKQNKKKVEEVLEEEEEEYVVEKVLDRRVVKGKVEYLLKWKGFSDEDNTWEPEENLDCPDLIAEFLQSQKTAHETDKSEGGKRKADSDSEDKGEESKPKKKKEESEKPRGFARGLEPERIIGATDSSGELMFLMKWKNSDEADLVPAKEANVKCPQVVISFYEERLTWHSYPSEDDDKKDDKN
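AlphaScreen: HP1-beta (50 nM) preformed 30 min with biotin-H3(1-18)K9me3 peptide (50 nM) in PBS pH 7.4, 0.01% Tween-20. Compound added for 30 min at RT, then streptavidin donor/nickel chelate acceptor beads (10 ug/mL) for 30 min.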
PLK1 PBD block: inhibitors of human PLK1 polo-box domain binding; 2.8% of 360,000 active; AID 720504; P53350; Plk1 PBD binding of FITC phosphopeptide, fluorescence polarization; Potency, µM, inactives show max response, negative = inhibition, actives largely listed as inhibitors; also: series mostly up to about 57 µM; % is scaled to controls: 0 for no effect and ±100 for the full control effect; nearly all actives have a fitted effect of over 65% in size
VDR inhibitor: vitamin D3 receptor (human) inhibition; AID 504847; P11473; VDR-SRC2-3 peptide fluorescence polarization, 2 h; 0.93% of 400,000 active; Potency, µM, for the others: max response, negative = inhibition, hits mostly inhibitors; also: % is scaled to controls: 0 for no effect and ±100 for the full control effect
Target sequence (P11473 whole entry, looked up): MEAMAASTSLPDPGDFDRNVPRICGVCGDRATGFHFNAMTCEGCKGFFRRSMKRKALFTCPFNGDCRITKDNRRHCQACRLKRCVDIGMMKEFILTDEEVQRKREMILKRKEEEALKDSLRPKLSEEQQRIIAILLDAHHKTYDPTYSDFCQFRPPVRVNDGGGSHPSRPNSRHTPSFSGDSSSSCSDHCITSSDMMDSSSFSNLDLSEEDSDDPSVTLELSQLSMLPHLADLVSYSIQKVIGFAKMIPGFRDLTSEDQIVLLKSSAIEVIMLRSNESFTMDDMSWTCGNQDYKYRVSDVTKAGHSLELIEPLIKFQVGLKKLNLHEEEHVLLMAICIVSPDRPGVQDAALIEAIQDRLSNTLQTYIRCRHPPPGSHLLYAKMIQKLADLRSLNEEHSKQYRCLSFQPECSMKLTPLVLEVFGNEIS
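The screen uses fluorescence polarization to detect compounds that interfere with recruitment of the SRC2-3 coactivator peptide to VDR; plates are read after 2 h at room temperature.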
JMJD2A Tudor inh: blocks the human JMJD2A Tudor domain; AlphaScreen JMJD2A-Tudor / H3K4me3 peptide binding; Potency, µM (series often up to 114 µM), for inactives: at the top dose activity change, negative = inhibition, hits mostly inhibitors; O75164; 4.4% of 390,000 active; AID 504339; also: % is scaled to controls: 0 for no effect and ±100 for the full control effect; nearly all actives have a fitted effect of over 50% in size
* marks the source's active call; other numbers are inactive results; ? = inconclusive; · = not tested or not shown; [ ] = remark or other dose. Shown are actives, neighbours in structure and some others; about 6.9% of the full set was active somewhere. Calls follow the shape of the dose curve; as a rule, active = well fitted curve in the direction sought with a large enough effect; inconclusive = small, poorly fitted or top-dose-only effect, or another doubt; inactive = no such curve, though single readings can be large; an effect the other way counts as inactive or inconclusive. Potency is read from the fitted curve at half-maximal effect.

SMILES	L3MBTL1 inh	BAZ2B block	HP1b chromo inh	PLK1 PBD block	VDR inhibitor	JMJD2A Tudor inh
COc1ccc(OC)c(NC2c3ncccc3C(=O)N2Cc2ccco2)c1 (stereo not drawn)	-5.5%	?	2.6%	-12.9%	-6.1%	-33.8%
Cc1cccc2c1-c1sc(C(=O)Nc3ccccc3N3CCN(C)CC3)cc1CO2	·	44.7µM*	-6.7%	-7.1%	-3.8%	?
COc1cccc([C@@H]2Oc3ccc(OC)cc3C[C@H]2OC(=O)N[C@H](C)C2CCCCC2)c1	·	·	·	·	1.1%	·
N#Cc1cccc(NS(=O)(=O)c2ccc3c(c2)CCC(=O)N3)c1	·	·	·	·	·	-4.3%
COc1ccc(NC(=O)CCc2nnc3ccc(N4CCC(C)CC4)nn23)cc1	·	-18.2%	21.7%[57 µM]	2.5%	-0.8%	0.7%
CCC(=O)N(C)/C=C1\Sc2ccccc2C1=O	-2.2%	56.2µM*	32.3%	-28.1%	-0.2%	-20.5%[11.4 µM]
CC1c2cc3c(cc2CCN1S(=O)(=O)c1ccccc1)OCCCO3 (stereo not drawn)	·	-2.8%	44.9%	-2.3%	-1.1%	-17.3%
Cn1nc(Oc2ncc(C(F)(F)F)cc2Cl)cc1C(F)(F)F	3.8%	-7.5%	7.3%	26.7µM*	-26.4%	-19.5%[11.4 µM]
CC(C)OC(=O)c1ccc(NCc2cc(O)ccc2O)cc1	·	·	39.8µM*	?	4.3%	3.98µM*
C#CCOCCOCCOCCNc1nc(N2CCN(C(=O)[C@H](CCCN=C(N)N)n3cc(C(N)[C@@H](C)CC)nn3)CC2)nc(N2CCN(C(=O)[C@H](CC(N)=O)n3cc([C@@H](N)C(C)C)nn3)CC2)n1 (stereo partly drawn)	-1.8%	·	15.5%	-12.4%	0.0%	79.4µM*
Cc1cc(C)cc(NC(=O)Cc2ccc(-n3cccc3)cc2)c1	-13.0%	-9.5%	28.2%	-1.1%	?	11.3%[57.1 µM]
CCCNS(=O)(=O)c1cc(CN2C(=O)c3cccnc3C2=O)ccc1OC	·	?	8.4%	1.2%	-2.6%	89.1µM*
COc1ccc(-c2nc3ccccn3c2Nc2ccccc2C)cc1	·	·	?	·	-4.6%	56.2µM*
CCc1nc(N)nc(N)c1-c1ccc(N(C)Cc2ccccc2)c([N+](=O)[O-])c1	·	·	-37.4%	1.2%	-15.2%	44.7µM*
COc1cc2[nH]c(=S)n(CCCN3CCOCC3)c(=O)c2cc1OC	·	-14.9%	1.0%	-5.1%	18.8%	25.1µM*
Cc1ccc(NS(=O)(=O)c2cc3c(cc2Cl)CCC(=O)N3)cc1Cl	·	·	·	·	·	5.0%
CN(C)Cc1ccccc1-c1cc(Nc2ccccc2)ncn1	·	·	·	·	5.4%	·
O=C(NCCc1ccccc1)c1ccc2c(=O)[nH]c3c(C(=O)NCC4CCCO4)sc(=S)n3c2c1 (stereo not drawn)	·	35.5µM*	?	29.9µM*	79.4µM*	44.7µM*
Cc1cccc(C)c1NC(=S)N(c1ccccc1)C(C)C	-2.7%	1.5%	13.9%	29.9µM*	7.2%	-21.6%
CCOc1ccccc1C(=O)Oc1c(S(=O)(=O)c2ccc(C)cc2)c(C)nn1-c1ccccc1	·	?	23.9%	·	-15.9%	-14.0%
CCN(Cc1ccccc1)c1ccc(N=Nc2nn(C)c(C)c2[N+](=O)[O-])cc1	15.8µM*	8.91µM*	?	0.4%	-9.9%	6.31µM*
Cc1cc2c(s1)c1cnn(Cc3ccc(C)c(F)c3)c(=O)c1n2C	·	·	·	·	·	-31.5%
CCC(=O)NC1=C(NC(C)c2ccccc2)C(=O)c2ccccc2C1=O (stereo not drawn)	·	?	0.9%	-1.7%	3.4%	-28.7%
Cc1cnc2c(N)cc(C)c(C)c2c1	·	·	·	-0.5%	·	·
COc1ccc(NC2c3ncccc3C(=O)N2Cc2cccs2)cc1 (stereo not drawn)	-0.6%	70.8µM*	?	-28.6%	-0.7%	?
SMILES	L3MBTL1 inh	BAZ2B block	HP1b chromo inh	PLK1 PBD block	VDR inhibitor	JMJD2A Tudor inh
COc1cccc(Cn2ncc3c4sc(Br)cc4n(C)c3c2=O)c1	6.8%	-16.3%	·	·	·	·
CC(Cc1ccccc1)(NC(=O)CN)c1ccccc1 (stereo not drawn)	·	79.4µM*	·	·	·	·
CC1CC(C)CN(C(=O)c2cccc(S(=O)(=O)Nc3cc(C(F)(F)F)ccc3Cl)c2)C1 (stereo not drawn)	0.4%	79.4µM*	25.8%	-28.2%	-8.5%	-17.4%
O=C(CCCn1c(=S)[nH]c2cc3c(cc2c1=O)OCO3)N1CCN(C2CCCCC2)CC1	3.3%	-27.2%	24.7%	-2.0%	-1.6%	79.4µM*
COc1cccc2c1Oc1ncccc1N(C(=O)CCC(=O)NCCC(C)C)C2	·	9.8%[57.1 µM]	47.7%	·	2.3%	5.8%
CCOC(=O)CSC1=C(C#N)C(=O)NC(c2ccc(OC)cc2)S1 (stereo not drawn)	·	50.1µM*	8.8%	11.9µM*	?	25.1µM*
Cc1ccccc1/C=N/n1c(C2CCCCC2)n[nH]c1=S	·	-1.1%	28.8%	-9.4%	-19.4%	-22.5%
CC1=CC2=NC(=O)/C(=C\c3ccc(-c4cccc(Cl)c4)o3)C(=N)N2O1	0.9%	3.1%	22.3%	1.0%	27.6%	-1.4%
Nc1cc(=O)nc(SCC(=O)Nc2ccc(F)cc2)n1CCc1ccccc1	·	-17.3%	37.4%	·	17.7%	-11.6%
COc1ccc(OCc2cn(CC(=O)c3ccc(O)cc3)nn2)cc1	·	·	8.0%	-1.4%	3.2%	-32.4%
O=C1NC(Cc2ccc(O)cc2)c2nc3ccc(Br)cc3c(=O)n2-c2ncccc21 (stereo not drawn)	·	·	·	-20.9%	·	·
CC(C)CN(CC(C)C)C(=O)C1CCCN(S(=O)(=O)c2ccc3c(c2)oc(=O)n3C)C1 (stereo not drawn)	·	0.3%	58.8%	·	-15.2%	-1.3%
Cc1cc(C)cc(NC(=S)/C(=C(\[O-])c2ccc(Cl)s2)[n+]2cccc(C)c2)c1	?	39.8µM*	?	?	-20.1%	50.1µM*
CCC(=O)c1ccc(OCC(O)CNC2CCCC2)cc1 (stereo not drawn)	-3.4%	-5.8%	30.7%	-7.3%	-20.3%	-13.4%
O=S(=O)(N/N=C/c1ccccc1F)c1ccccc1	·	-1.4%	-9.8%	15µM*	?	?
Cc1ccc(-n2c(Cn3ncc4ccccc4c3=O)n[nH]c2=S)cc1	5.8%[11.4 µM]	?	39.0%	-2.5%	-12.4%	8.91µM*
O=C(OCc1nnc(-c2cccs2)o1)C1=NN(c2ccccc2)C(=O)CC1	-6.5%	5.7%	37.2%	0.1%	-10.4%	-3.2%
CCCCc1ccc(/C=C2/C(=O)ON=C2c2ccccc2)s1	-3.4%	12.1%	48.9%	-10.9%	?	22.2%
